# Compounds with a hit are over-represented: about 9.4% of the library has one in this group of screens.
# Pf growth 48h: Primary qHTS for delayed death inhibitors of the malarial parasite plastid, 48 hour incubation. P. falciparum luciferase growth in erythrocytes, 48 h. Potency, µM (highest dose often 28.7 µM), for inactives: at the highest dose activity change, negative = inhibition, usual class: inhibitors. 5.9% of 310,000 active. AID 504832, 2011; note: % is set by controls: 0 for no effect and ±100 for the full control effect
#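 Here the parasites carry a stable luciferase gene and grow inside erythrocytes in Albumax-based RPMI medium with compound for one erythrocytic cycle. Activity is scored as loss of luminescent signal.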
# SARS PLP yeast: qHTS of Yeast-based Assay for SARS-CoV PLP | S. cerevisiae expressing SARS-CoV PLpro, growth rescue | Potency, µM (top dose mostly 32.9 µM), for the others: top-dose activity, positive = growth rescue, most hits filed as activators | 0.19% of 330,000 active | AID 485353, 2010; calls by dose curve; note: 0% is about no effect; nearly all actives have a fitted effect of over 55% in size
# Pf growth 96h: Primary qHTS for delayed death inhibitors of the malarial parasite plastid, 96 hour incubation; P. falciparum luciferase reporter growth, 96 h; Potency, µM (highest dose often 28.7 µM), without a hit: at the top dose activity change, negative = inhibition, usual class: inhibitors; 6.9% of 320,000 active; AID 504834, 2011; note: % is set by controls: 0 for no effect and ±100 for the full control effect
#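 Parasite growth measured via integrated firefly luciferase reporter in P. falciparum. Infected erythrocytes at 2% hematocrit, 0.05% parasitemia final were treated 96 hours at 37 C under 5% CO2, and luminescence was read.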
# AMA1-RON2 inh: qHTS for Inhibitors of AMA1-RON; Towards Development of Antimalarial Drug Lead: Primary Screen | Plasmodium falciparum AMA1 (3D7) - RON2 peptide interaction | AlphaScreen AMA1-biotinylated RON2 peptide binding | Potency, µM (doses to about 58.2 µM), without a hit: at the highest dose activity change, negative = inhibition, most hits filed as inhibitors | 0.2% of 360,000 active;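 note: 0% = vehicle wells and -100% = peptide control; nearly all actives have a fitted effect of over 45% in size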
#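 AMA1 (3D7) with his tag at 25 nM final met compounds first, then biotinylated RON2 peptide at 25 nM; detection used donor plus acceptor beads, 10 µg/mL apiece, read by AlphaScreen after 30 min at room temperature.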
# Starred values were filed as active, the others as inactive; i = inactive; u = inconclusive; x = no result given; [ ] = remark or other dose. Unless noted, calls come from the whole dose curve; as a rule, active = well fitted curve in the direction sought with a large enough effect; inconclusive = small, poorly fitted or top-dose-only effect, or another doubt; inactive = no such curve, though single readings can be large; an effect the other way counts as inactive or inconclusive. Potency is the fitted concentration of half-maximal effect.
SMILES,Pf growth 48h,SARS PLP yeast,Pf growth 96h,AMA1-RON2 inh
COc1cccc(CNc2nc3ccccc3n2CCN2CCCCC2)c1OC,u,0%,5%,9%
COc1ccccc1N1CCN(c2ccc3c(c2)S(=O)(=O)c2cccc(C(=O)NCc4cccc(F)c4)c2C3=O)CC1,x,x,x,8%
CC(C)Cc1ccc(CN2CCCC(NC(=O)c3ccoc3)C2)cc1 (centres undefined),10µM*,2%,64%,-19%
CCC(=O)Nc1ccc2nc(C)n(CC(=O)Nc3ccccc3)c(=O)c2c1,-22%,16%,1%,34%
Cc1ccc2nc(NNC(=O)c3ccc(S(=O)(=O)N4CCc5ccccc5C4)cc3)sc2c1,1.9µM*,5µM*,2.9µM*,56%
Cc1ccc(/C=N\Nc2nc3ccc(Cl)cc3[nH]2)o1,2.6µM*,-4%,2.3µM*,80%
CN1CCNC(=O)C1CC(=O)NCCc1ccccc1F (centres undefined),43%,0%,13µM*,10%
CCn1nnnc1SCC(=O)Nc1ccc(OC)cc1,24%,1%,15µM*,14%
CCOC(=O)C1=C(C)NC(SC)=C(C#N)C1CC(C)C (centres undefined),1.7µM*,0%,u,-5%
Cc1ccc(S(=O)(=O)N2CCN(C(=O)c3cc(C4CC4)nc4c3cnn4C(C)C)CC2)cc1,13µM*,4%,2.6µM*,-10%
Oc1ccccc1-c1nc(NCc2cccnc2)c2ccccc2n1,15µM*,-6%,u,15%
CC(C)CCNC(=O)NC(=O)COC(=O)CCN=C1NS(=O)(=O)c2ccccc21,20%,2%,-11%,0%
O=C(O)C1(Nc2ccc([N+](=O)[O-])cc2[N+](=O)[O-])CCCC1,x,x,x,-7%
C[C@@H]1CC[C@H](Cc2ccc(-n3cccc3)cc2)N1C(=O)OC(C)(C)C,x,x,x,-29%
COc1cccc(CN2CCN(Cc3cccc(F)c3)CC2)c1,21%,-10%,u,16µM*
Cc1ccc(-n2nc3c(c2NC(=O)/C=C\c2ccc4c(c2)OCO4)CSC3)cc1,-22%,-14%,13µM*,9%
COc1ccc(-c2nnc(SCC(=O)N3CCN(c4ccccc4)CC3)o2)cc1OC,39%,-2%,-4%,17%
CCOC(=O)[C@]12Cc3c(cc(OC)c(OC)c3OC)[C@H]1N(Cc1ccccc1)C(=O)c1cc(OC)ccc12,x,x,x,-6%
CCOc1ccc(NC(=O)CC2C(=O)N(c3ccc(OCC)cc3)C(=S)N2C2CC2)cc1 (centres undefined),u,-6%,u,13%
CCOC(=O)c1ccc(N2CN(C3CCCCC3)CNC2=S)cc1,-13%,-18%,-56%,-7%
CC1CCc2nc(NC(=O)C3COc4ccccc4O3)sc2C1 (centres undefined),52%,-36%,180%,-10%
Cc1[nH]c2ccccc2c1/C=N/Nc1ccccn1,0%,-5%,10µM*,x
CC1(C)CC2CC(C)(CN2C(=O)CCCN2C(=O)c3ccccc3C2=O)C1 (centres undefined),6%,-8%,8%,9%
CCOC(=O)C1CCN(Cc2cc(Cl)c3ccccc3c2O)CC1,1.2µM*,-21%,1.2µM*,-14%
O=C(O)c1c2c(nc3ccccc13)-c1ccccc1CC2,29%,-2%,0%,-6%
SMILES,Pf growth 48h,SARS PLP yeast,Pf growth 96h,AMA1-RON2 inh
O=C(NCc1ccco1)c1ccc2c(=O)n(-c3ccccc3)c(=O)n(Cc3cccc(F)c3)c2c1,u,7%,u,x
CS(=O)(=O)c1ccc2nc(NC(=O)CCC(=O)c3cccs3)sc2c1,u,4%,12µM*,-16%
CN(CCCN1CCOCC1)Cc1cn(C)nc1-c1ccccc1F,0%,0%,5.9µM*,0%
c1cc2ccc3ccc(-n4cnnn4)c4ccc(c1)c2c34,x,6%,47%,-8%
CSc1nc2ccc(NC(=O)COc3ccccc3F)cc2s1,x,-10%,x,15%
CCCNC(=O)c1ccc2c(c1)C1C3CCC(C3)C1C(c1ccccc1)N2 (centres undefined),9.3µM*,-15%,x,-17%
Cc1oc(C(=O)Nc2ccc(O)cc2)cc1COc1ccccc1,12%,-8%,x,7%
c1ccc(C(Nc2cccnc2)c2ccccc2)cc1,x,x,x,-15%
CCC(C)C(NC(N)=O)C(=O)Nc1ccc(S(=O)(=O)Nc2ccc(OC)cc2)cc1 (centres undefined),7%,2%,-4%,22%
Cc1ccc(C(=O)c2oc3ccc(Cl)cc3c2NC(=O)CN2CCN(C)CC2)cc1,u,0%,-5%,-1%
Oc1cc(O)c(CN2CCOCC2)cc1CN1CCOCC1,x,x,x,-1%
COc1cccc(NC(=O)C2CCCN(S(=O)(=O)c3cccc4nsnc34)C2)c1 (centres undefined),x,0%,i,u
CC1CC(C)CN(CCOc2ccccc2-c2ccccc2)C1 (centres undefined),u,-21%,10µM*,-2%
CCOC(=O)N1CCN(C(=O)CSc2nnc(-c3cc(OC)cc(OC)c3)o2)CC1,-4%,0%,u,12%
CCN1C(=O)/C(=C/C=C2\N(CC)c3cc(S(=O)(=O)N(C)C)ccc3N2c2ccccc2)SC1=S,u,1%,13µM*,-6%
CCC(C)(C)NC(=O)C(c1cccn1C)N(Cc1ccccc1)C(=O)Cn1nnc2ccccc21 (centres undefined),-5%,2%,-23%,8%
COc1ccc(-n2c(SCc3ccc(C#N)cc3)nnc2-c2ccccn2)cc1,u,2%,u,3%
Cc1ccc(NC(=O)NCCN2C(=O)C3C4C=CC(C4)C3C2=O)cc1 (centres undefined),x,4%,u,9%
CCOc1cc(/C=C2/C(=N)N3C(=NC2=O)SN=C3S(=O)(=O)C(C)C)ccc1OC(=O)c1ccco1,-8%,u,8.3µM*,-3%
CCN1CCc2c(sc(NC(=O)C3COc4ccccc4O3)c2C(N)=O)C1 (centres undefined),33%,10%,-7%,0%
O=C(C[n+]1cnn(CC(=O)c2ccc(Cl)cc2Cl)c1)c1ccc([N+](=O)[O-])cc1,3.7µM*,16%,u,5%
COC(=O)CCCCC1SCC(NC(=O)c2ccccc2)C1OC(C)=O (centres undefined),-7%,1%,-18%,0%
C=CCOc1c(Br)cc(CNc2ccc(NC(=O)CCC)cc2)cc1OCC,50%,-13%,61%,-17%
CC(C)n1ncc2c(C(=O)N3CCN(Cc4ccc(Cl)s4)CC3)cc(C3CC3)nc21,13µM*,-2%,u,0%[11.6 µM]
Cn1c(=O)c2c(nc(N3CCCCC3)n2CCSc2nc3ccccc3s2)n(C)c1=O,1%,-13%,5%,4%
SMILES,Pf growth 48h,SARS PLP yeast,Pf growth 96h,AMA1-RON2 inh
CCOC(=O)c1ccc(-c2c(C(=O)OCC)oc3cc(O)c(CC)cc3c2=O)o1,10µM*,-4%,u,11%
N#CCSc1ccccc1NC(=O)COC(=O)Cc1c[nH]c2ccccc12,10µM*,15%,6.6µM*,-2%
CCCn1c(=NC(=O)c2ccncc2)c(C#N)cc2c(=O)n3cccc(C)c3nc21,x,x,x,-3%
CCN1C(=NCCc2c[nH]c3ccccc23)N[C@@H](c2ccccc2)[C@H](C(=O)OC)[C@H]1C,u,0%,-1%,-4%
Cc1nn(-c2ccccc2)c(C)c1/C=N/NC(=O)c1cc(O)cc(O)c1,u,u,u,-11%
COc1ccc(/C=N/NC(=O)c2cccnc2)cc1CN1CCc2ccccc2C1,10µM*,0%,10µM*,-5%
